PD-1 reversal – activators reversing PD-1 mediated T-cell inhibition | activation, % (test concentration not listed) | 29,000 tested, under 10 active | AID 2316 | primary human CD4 T cells, PD-L1 beads, CellTiter-Glo 96 h; call rule not given here;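 further: 0% = median vehicle wells and 100% = positive control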
Shh pathway inh – Sonic Hedgehog pathway inhibition | hit rate 2.1% among 22,000 | Shh-LIGHT2 Gli-luciferase reporter, 30 h | inhibition, % (concentration not given with the values);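 active means mean inhibition across valid replicates above about 65%, limit read from the data; inconclusive means mean under the limit, yet half or more replicates past it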;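 further: pathway switched on by Shh-conditioned medium diluted 1 in 25 in low serum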
YB-1 expression – YB-1 expression inhibition | delta delta Cp (YB-1 minus CDIP) (no concentration beside the values) | AID 434959 | hit rate 0.37% among 30,000 | U2OS, qRT-PCR YB-1 vs CDIP delta delta Cp, 16 h; stronger effect = higher value; zero = DMSO, each unit about twofold;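 active means delta delta Cp rounded down to an integer at or above 3, about 3 SD of DMSO wells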;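 further: higher means less YB-1 transcript or more CDIP transcript relative to DMSO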
MITF inh – inhibitors of MITF; TRPM1 promoter luciferase, luminescence, 24 h; inhibition, % (test concentration not listed); hit rate 0.28% among 37,000; AID 2240; in the data active means inhibition above about 85%; inconclusive means no clear call, values can overlap the other calls; inactive means below about 68%;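 further: human melanocyte line stably carrying TRPM1 promoter luciferase reporter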
NOMO-1 viab – STK33 inhibitor candidate reducing NOMO-1 cell viability; hit rate 7.5% among 37,000; NOMO-1 AML viability, CellTiter-Glo luminescence, 72 h; inhibition, % (concentration not given with the values); in the data active means inhibition above about 80%; inconclusive means no clear call, values can overlap the other calls
Active calls of the source: *; ? = inconclusive; nt = not tested or not shown. Compounds with a hit are over-represented: about 7.4% of the library has one in this group of screens.

SMILES | PD-1 reversal | Shh pathway inh | YB-1 expression | MITF inh | NOMO-1 viab
COc1ccc(S(=O)(=O)Nc2ccc3c(c2)C(=O)N([C@H](C)CO)C[C@H](C)[C@H](CN(C)S(=O)(=O)c2ccc(Cl)cc2)OCCCC[C@@H](C)O3)cc1 | -7 | 7 | -0.027 | 21 | 107*
CCC(C)Cn1c(CCCO)nc2ccccc21 (configuration not stated) | 1 | nt | nt | -37 | 6
O=c1cc(-c2ccccc2)nc2scc(-c3ccc(Cl)cc3)n12 | 0 | -19 | -0.056 | -4 | -13
Cn1c(SCc2nc(-c3ccc(Cl)cc3)no2)nnc1-c1ccccc1 | nt | nt | nt | 5 | -20
Cc1ccccc1Cn1ccc(NC(=O)c2nn3c(c2Cl)NC(c2ccccc2)CC3C(F)(F)F)n1 (configuration not stated) | nt | nt | nt | 24 | 25
COc1ccc(CN(C)C[C@@H]2Oc3c(NC(=O)Nc4ccc(OC)cc4)cccc3C(=O)N([C@@H](C)CO)C[C@H]2C)cc1 | -7 | -5 | 0.07 | 57 | 93*
Cc1ccc(S(=O)(=O)N(C)C[C@@H]2Oc3ccc(NC(=O)Nc4ccc(F)cc4)cc3CC(=O)N([C@@H](C)CO)C[C@@H]2C)cc1 | -2 | -80 | 0.21 | 36 | 104*
C[C@H](CO)N1C[C@H](C)[C@H](CN(C)S(=O)(=O)c2ccc(F)cc2)Oc2c(NC(=O)Nc3ccc(F)cc3)cccc2C1=O | nt | 101* | 0.028 | -15 | 30
C[C@@H]1CN([C@H](C)CO)C(=O)Cc2cc(NS(=O)(=O)c3cccs3)ccc2O[C@@H]1CN(C)Cc1ccc(Oc2ccccc2)cc1 | nt | 34 | -0.0057 | 2 | 118*
C[C@H]1CN([C@@H](C)CO)C(=O)Cc2cc(NC(=O)Nc3ccc4c(c3)OCO4)ccc2O[C@H]1CN(C)S(=O)(=O)c1ccc(F)cc1 | nt | -51 | -0.14 | 24 | 128*
C[C@@H]1CN([C@H](C)CO)C(=O)c2cccc(NC(=O)Nc3ccc4c(c3)OCO4)c2O[C@@H]1CN(C)Cc1ccc(-c2ccccc2)cc1 | -2 | 19 | -0.32 | -8 | 94*
C/C=C(\C)C(=O)O[C@H]1C=C(CO)C(=O)[C@H](OC(C)=O)[C@H]1C(C)C | -35 | 57 | -0.58 | 48 | 122*
CC(=O)NCc1c(F)cccc1Cl | 2 | 23 | 0.46 | -3 | 9
CCOC(=O)N1CC=C2C(C1)C(c1cccc(C(F)(F)F)c1)C(C#N)=C(N)C2(C#N)C#N (configuration not stated) | -23 | 17 | -0.51 | 9 | 113*
CCOc1ccccc1-c1nnc(SCC(=O)Nc2ccc(I)cc2)o1 | -3 | nt | nt | 26 | 119*
NC[C@@H]1O[C@H](C23CC4CC(CC(C4)C2)C3)Cc2c1ccc(O)c2O | nt | -7 | -0.29 | 1 | 107*
CCC1=NC(C(F)(F)F)(C(F)(F)F)C2=C(CC(C)(C)CC2=O)N1Cc1ccccc1 | -2 | 36 | -0.91 | -31 | 41
CC1CC(=O)C2=C(CCC34OC23C(=O)c2cccc(O)c2C4O)C1 (configuration not stated) | -2 | -3 | -0.41 | 15 | 100*
COC(=O)c1cc(NC(=O)CC2Sc3ccccc3NC2=O)cc(C(=O)OC)c1 (configuration not stated) | nt | nt | nt | 6 | 113*
CCCC1=C(C(=O)OCC)C(c2cc(Br)c(O)c(OC)c2)NC(=O)N1 (configuration not stated) | 1 | nt | -0.8 | 0 | 0
C[C@H](CO)N1C[C@H](C)[C@@H](CN(C)CC2CCCCC2)Oc2ccc(NC(=O)CCCCCC(=O)Nc3ccccc3N)cc2C1=O | 1 | nt | 0.68 | -4 | 26
Cc1noc(C)c1NC(=O)Nc1ccc2c(c1)CC(=O)N([C@@H](C)CO)C[C@H](C)[C@H](CN(C)Cc1ccc(Cl)c(Cl)c1)O2 | 0 | 22 | 0.59 | -36 | 114*
C[C@@H]1CN([C@H](C)CO)C(=O)c2cc(NC(=O)Nc3ccc(F)cc3)ccc2O[C@H]1CN(C)Cc1ccc(Cl)c(Cl)c1 | 1 | -40 | 0.22 | 5 | 15
COc1cc2c(c(OC)c1OC)-c1ccc(OC)c(=O)cc1[C@@H](NC(C)=O)CC2 | nt | 91* | 0.22 | 55 | 118*
C=C1C(=O)O[C@@H]2C3O[C@]3(C)CC/C=C(/C)CC[C@@H]12 (some centres not stated) | nt | 67* | -0.016 | 68 | 107*
SMILES | PD-1 reversal | Shh pathway inh | YB-1 expression | MITF inh | NOMO-1 viab
COc1ccc(-c2nc3cc(C(C)C)ccc3o2)cc1NC(=O)COc1ccc(C)cc1 | 0 | nt | nt | 8 | 19
CC1CC(NC(=S)NCc2csc3ccccc23)CC(C)(C)C1 (configuration not stated) | -2 | ? | 0.2 | 36 | 109*
COc1cccc(N(CC(=O)Nc2ccc(Br)cc2F)S(C)(=O)=O)c1 | -2 | nt | nt | -5 | -9
Nc1nc(N(Cc2ccccc2)Cc2ccccc2)nc(C(F)(F)F)n1 | 0 | ? | -0.28 | 20 | 120*
COc1ccc(CN(C)C[C@H]2Oc3c(NC(=O)Nc4ccc(OC)cc4)cccc3C(=O)N([C@H](C)CO)C[C@H]2C)cc1 | -1 | -7 | -0.24 | -27 | 2
CCn1c(SCC(=O)Nc2c(F)cc(F)cc2Br)nnc1-c1ccccc1F | nt | nt | nt | -1 | 9
COc1ccc(C(=O)NCc2ccc(C#N)cc2)cc1OC | 1 | -31 | 0.96 | 6 | 51
COc1ccc(CN2C(=O)C(O)(CC(=O)c3ccc4c(c3)CCCC4)c3ccccc32)cc1OC (configuration not stated) | -2 | nt | nt | 0 | 47
C=CCn1c(C)c2cc(Cl)c(Cl)cc2[n+]1C | 1 | 1 | -0.27 | -11 | 0
O=c1[nH][nH]c(=O)n1CCCc1cc2cccc3ccc4cccc1c4c32 | 0 | 19 | -0.71 | -16 | 7
CCN(CC)C(=O)[n+]1ccc(OC)cc1 | -1 | nt | -0.11 | 59 | 61
COc1ccc(NC(=O)Nc2ccc3c(c2)C(=O)N([C@@H](C)CO)C[C@H](C)[C@H](CN(C)Cc2ccncc2)O3)cc1 | 1 | nt | 0.2 | 5 | 103*
C[C@@H]1CN([C@@H](C)CO)C(=O)c2cc(NC(=O)Nc3ccc(C(F)(F)F)cc3)ccc2O[C@H]1CN(C)Cc1ccc(C(=O)Nc2ccccc2N)cc1 | 0 | nt | 0.43 | 5 | 11
COc1ccc(CN(C)C[C@@H]2Oc3c(NC(=O)Nc4ccc(F)cc4)cccc3C(=O)N([C@H](C)CO)C[C@H]2C)cc1 | -5 | 19 | 0.11 | 20 | 94*
C[C@@H]1CN([C@@H](C)CO)C(=O)c2cccc(NC(=O)C3CCCCC3)c2O[C@H]1CN(C)Cc1ccc(-c2ccccc2)cc1 | -4 | 12 | -0.07 | 61 | 81*
O=c1cc(-c2ccccc2)nc2cc(-c3ccccc3)[nH]n12 | -2 | -241 | -0.29 | -26 | 107*
CC(=O)OCC(=O)[C@@]1(O)CCC2C3C[C@H](C)C4=CC(=O)C=CC4(C)C3[C@@H](O)CC21C (some centres not stated) | -4 | 41 | -0.12 | -14 | -14
C[C@@H]1CC(=O)C2=C(C1)C[C@@H](O)[C@@]1(O)C2C(=O)c2cccc(O)c2[C@@H]1O (some centres not stated) | 1 | -12 | 0.046 | 9 | 4

Assay outcomes: PubChem BioAssay, Broad Institute
